Assay outcomes: PubChem, National Center for Advancing Translational Sciences (NCATS)
This is a sample that favours compounds with a hit; in the whole collection about 11% have one here.
HPGD inh = qHTS Assay for Inhibitors of HPGD (15-Hydroxyprostaglandin Dehydrogenase) | 15-hydroxyprostaglandin dehydrogenase [NAD(+)] (Homo sapiens), P15428 | purified HPGD, NADH fluorescence kinetic, PGE2 substrate | Potency, µM, for the others: at the top dose activity change, negative = inhibition, most hits filed as inhibitors | actives 4.3% (n = 150,000); further: potency means the concentration at half of the fitted maximal effect; on the % scale 0 is the no-effect control and ±100 the full control effect
Target sequence (P15428 whole entry, looked up): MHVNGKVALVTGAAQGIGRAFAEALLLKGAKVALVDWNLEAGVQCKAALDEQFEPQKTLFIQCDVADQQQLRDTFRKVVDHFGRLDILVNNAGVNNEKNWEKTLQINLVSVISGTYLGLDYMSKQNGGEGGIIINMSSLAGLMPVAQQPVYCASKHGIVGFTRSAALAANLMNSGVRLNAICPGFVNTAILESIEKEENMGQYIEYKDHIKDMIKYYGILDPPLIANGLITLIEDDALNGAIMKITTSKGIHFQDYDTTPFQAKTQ
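NADH formation kinetics: reaction with 30 uM PGE2 and 1 mM NAD+ (final), 20 nM enzyme, Tris-HCl pH 8 with Tween 20, after 15 min compound preincubation at room temperature. Fluorescence change, last versus first of five reads.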
HttQ103 aggreg = qHTS Multiplex Assay to Identify Dual Action Probes in a Cell Model of Huntington: Aggregate Formation (GFP) | PC12 HttQ103-GFP aggregates, Acumen cytometry, 40 h | Potency, µM (titrated, usually from 46.1 µM), without a hit: at the top dose activity change, negative = inhibition, most hits filed as inhibitors | actives 1.1% (n = 220,000); active means well fitted curve in the direction sought with a large enough effect; inconclusive means small, poorly fitted or top-dose-only effect, or another doubt; inactive means no such curve, though single readings can be large; an effect the other way counts as inactive or inconclusive; further: potency means the concentration at half of the fitted maximal effect; on the % scale 0 is the no-effect control and ±100 the full control effect; nearly all actives have a fitted effect of over 60% in size
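Quantitative HTS on tebufenozide-induced (100 nM) PC12 cells stably expressing polyQ103 Huntingtin exon 1–GFP. Reduction of bright GFP aggregates, detected by laser scanning cytometry after lysis, identified actives across the titration.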
PNC assembly inh = High Content Assay for Compounds that inhibit the Assembly of the Perinucleolar Compartment. PC3M PTB-GFP, PNC prevalence imaging, 16 h; hits give low values. activity change (PNC), negative = inhibition, % at 10 µM. actives 3.1% (n = 140,000). AID 2417, 2010;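 active means readout at or below -70, meaning at least 70% loss of cells showing the perinucleolar compartment, a nuclear body marking cancer cells; inconclusive means readout between -30 and a set limit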;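 further: plate controls were DMSO wells for no effect and camptothecin positive control wells for full effect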
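PC3M cells stably expressing PTB-GFP, 750–1000 cells/well, treated 16 h at 37 °C with compound (23 nl of library stock), in duplicate. After paraformaldehyde fixation and Hoechst stain, imaged at 20x; PNC prevalence scored by image analysis.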
ALDH1A1 inh = qHTS Assay for Inhibitors of Aldehyde Dehydrogenase 1 (ALDH1A1); Purified ALDH1A1, NADH fluorescence, propionaldehyde substrate; AID 1030, 2008; actives 7.3% (n = 220,000); Potency, µM (titrated, usually from 75.3 µM), for inactives: top-dose activity, negative = inhibition, hits mostly inhibitors; Aldehyde dehydrogenase 1A1 (Homo sapiens), P00352;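 further: potency means the concentration at half of the fitted maximal effect; plate controls were no enzyme wells and a reference inhibitor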
Target sequence (P00352 whole entry, looked up): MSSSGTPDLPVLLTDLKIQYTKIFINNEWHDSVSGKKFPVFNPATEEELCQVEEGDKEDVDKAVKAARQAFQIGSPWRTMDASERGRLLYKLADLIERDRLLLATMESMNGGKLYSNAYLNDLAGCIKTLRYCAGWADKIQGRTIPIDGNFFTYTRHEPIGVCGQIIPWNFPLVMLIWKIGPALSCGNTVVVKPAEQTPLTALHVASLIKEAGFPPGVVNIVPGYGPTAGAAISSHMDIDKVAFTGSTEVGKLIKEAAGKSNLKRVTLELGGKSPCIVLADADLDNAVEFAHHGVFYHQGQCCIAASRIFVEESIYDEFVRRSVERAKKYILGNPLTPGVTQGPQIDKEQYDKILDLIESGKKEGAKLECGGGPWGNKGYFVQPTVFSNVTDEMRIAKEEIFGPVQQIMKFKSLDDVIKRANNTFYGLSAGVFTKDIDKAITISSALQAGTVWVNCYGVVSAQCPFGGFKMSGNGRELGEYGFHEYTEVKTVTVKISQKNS
GoLoco inh red = qHTS Assay for Inhibitors of RGS12 GoLoco Motif Activity (Red Fluorophore) | Guanine nucleotide-binding protein G(i) subunit alpha-1 (Homo sapiens), P63096 | Gai1:RGS12 GoLoco peptide FP, rhodamine, 10 min | Potency, µM (doses to about 61.6 µM), without a hit: top-dose activity, negative = inhibition, most hits filed as inhibitors | actives 0.44% (n = 230,000); active means well fitted inhibition curve with a large enough effect, not every such curve was filed as active; inactive means no such curve, though single readings can be large or run the other way; further: potency means the concentration at half of the fitted maximal effect; on the % scale 0 is the no-effect control and ±100 the full control effect; nearly all actives have a fitted effect of over 30% in size
HTT cytoprotect = qHTS Multiplex Assay to Identify Dual Action Probes in a Cell Model of Huntington: Cytoprotection (ATP) | actives 0.14% (n = 230,000) | PC12 HTT-Q103 induced, cytoprotection, ATP luminescence, 40 h | Potency, µM (top dose mostly 56.4 µM), without a hit: cytoprotection (ATP increase), hits mostly activators | AID 1471, 2008; active means well fitted curve in the direction sought with a large enough effect; inconclusive means small, poorly fitted or top-dose-only effect, or another doubt; inactive means no such curve, though single readings can be large; an effect the other way counts as inactive or inconclusive; further: potency means the concentration at half of the fitted maximal effect; % of control where 0% means no effect; nearly all actives have a fitted effect of over 45% in size
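Huntington model: PC12 line, ecdysone-inducible HTTQ103 exon1–GFP, tebufenozide 100 nM. Test articles in a dose series. Endpoint luminescence from cellular ATP.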
Active calls of the source: *; ? = inconclusive; / = no result given; [ ] = dose if it differs, or a comment. Unless noted, the call rests on the fitted dose curve; in most records, active means well fitted inhibition curve with a large enough effect (not every such curve was filed as active); inconclusive means small, poorly fitted or top-dose-only effect, or another doubt; inactive means no such curve, though single readings can be large or run the other way.

SMILES | HPGD inh | HttQ103 aggreg | PNC assembly inh | ALDH1A1 inh | GoLoco inh red | HTT cytoprotect
COc1cc(N(C)C)c([N+](=O)[O-])cc1C(=O)NC(C)CNc1ccc([N+](=O)[O-])cc1Cl (stereo not drawn) | -20% | -3% | 52 | 1.6µM* | -5% | -4%[10 µM]
O=c1[nH]c(-c2ccncc2)nc2ccccc12 | 7.1µM* | -1% | 7 | 7.9µM* | -3% | -12%[10 µM]
Cc1ccc(S(=O)(=O)N[C@@H]2COC(=O)C/C=C\[C@H](C)COC(=O)N[C@@H](C)C(=O)C/C=C\[C@H]2C)cc1 | / | / | / | -15%[13.5 µM] | / | 5%[10 µM]
Cc1nn(Cc2ccccc2Cl)c2sc(C(=O)OC3CCCC3=O)cc12 (stereo not drawn) | -26% | 0% | 0 | 8.9µM* | -2% | -34%
COc1cc2c(cc1OC)C(c1ccccc1)N(C(=O)CCl)CC2 (stereo not drawn) | -11% | ? | 62 | ? | 2% | -112%
CC1CN(S(=O)(=O)c2cccc(C(=O)OCC(=O)c3cccs3)c2)CC(C)O1 (stereo not drawn) | -13% | 14% | 27 | ? | 12% | -23%
O=C(c1ccccc1Sc1cccc2ccccc12)N1CCOCC1 | -18% | 13% | ? | ? | 0% | 8%[1.9 µM]
CCCCN(C)C1=CC2=CC(=C(C#N)C#N)CCC2CC1 (stereo not drawn) | -19% | 0.32µM* | -83* | ? | 32% | 6%[10 µM]
CCOc1ccccc1NC(=O)CSc1ccc([N+](=O)[O-])cc1 | / | 22% | / | 20µM* | -12% | -21%
COc1cc2c(C(=O)NCc3ccc(C)o3)cn(CC(C)C)c(=O)c2cc1OC | -5% | 18% | -108* | ? | -8% | -27%
COc1ccc(NC(=O)CN2CCN(CC(=O)Nc3ccccc3F)CC2)c(OC)c1 | -16% | -3% | -9 | 18µM* | 5% | 3%[10 µM]
C/C(=N\NC(=O)c1nonc1N)c1cccs1 | -6% | -4% | -11 | 6% | 16% | 15%[10 µM]
Cc1cccc(-c2nc(=S)c3c(n2Cc2ccco2)CCCC3)c1 | -15% | ? | ? | ? | 16% | 4%
CCc1cccc(CC)c1NC(=O)CSc1nnc(CCC(=O)O)c(=O)[nH]1 | / | 19% | / | -6% | 0% | /
CCCCCCCCCCCC(=O)NC(Cc1ccc(OC)c([N+](=O)[O-])c1)C(=O)O (stereo not drawn) | / | 12%[9.22 µM] | / | / | 2% | -7%[10 µM]
Cc1cc2cc(C)c(SCC(=O)NCc3ccco3)nc2cc1C | / | 8%[9.22 µM] | / | -11% | -1% | 8%[10 µM]
COc1ccc(CCNC(=O)C(C)Sc2ccc(C)cc2)cc1OC (stereo not drawn) | -7% | -1% | 12 | 0% | -8% | 11%[10 µM]
COc1ccc(NC(=O)CSc2nnnn2C2CCCC2)cc1 | / | 5%[9.22 µM] | / | 2.5µM* | 10% | -18%[10 µM]
COc1ccc(N(CC(=O)N2CCCCC2)S(=O)(=O)c2ccccc2)c(OC)c1 | -7% | 4% | -28 | ? | -23% | -12%[10 µM]
CCCCN1C(=O)CC(C(=O)OCC)=C1C | / | -13%[9.22 µM] | / | / | -6% | 24%[10 µM]
O=C(O)CCc1nn2cc(-c3ccccc3)nc2[nH]c1=O | ? | -5% | -100* | ? | 17% | -51%[10 µM]
CN1/C(=C/C(=S)NC(=O)C2(C)CC2(Cl)Cl)C(C)(C)c2ccccc21 (stereo not drawn) | / | ? | / | 4µM* | 196% | 8%
COc1ccc(C(=O)CSC2=C(C#N)C3(CCCCC3)C(C#N)=C(N)N2)cc1 | / | -17% | 5 | 8.9µM* | / | 5%
COc1ccc(C(=O)NCCCN2CCCC2=O)cc1 | -12% | 11% | ? | -1% | -9% | 23%
O=C(CSc1n[nH]c(-c2ccccc2)n1)Nc1ccc(N2CCOCC2)cc1 | / | -6% | / | 22µM* | 7% | -27%
SMILES | HPGD inh | HttQ103 aggreg | PNC assembly inh | ALDH1A1 inh | GoLoco inh red | HTT cytoprotect
O=C(Cc1coc(-c2ccc(F)cc2)n1)N1CCOCC1 | -6% | 7% | -5 | 3% | 3% | -5%
CC1OC23CCCCC2C(C#N)(C(=N)O3)C1(C#N)C#N (stereo not drawn) | ? | -15% | -15 | ? | -31% | 18%[10 µM]
Cc1ccc(C(=O)NCC(=O)OCC(=O)c2ccc3c(c2)NC(=O)CO3)cc1 | / | 20% | / | -2% | 1% | -39%
Cc1[nH]c(=O)c(C#N)c2c1CSC(C)(C)C2 | ? | -1% | -100* | ? | -15% | -6%
CCOc1cc(/C=C(\C#N)C(=O)NCC2CCCO2)ccc1O (stereo not drawn) | ? | -7% | ? | 28µM* | -7% | 2%[10 µM]
CCN(CC)CCOC(=O)c1ccc(NC(=O)c2cn(-c3ccccc3)nc2-c2cccs2)cc1 | / | 24% | / | -3% | 11% | 9%[10 µM]
COCC(=O)Nc1cc(C(=O)Nc2ccccc2)ccc1Cl | / | -18%[9.22 µM] | / | 3% | -12% | -4%[10 µM]
CN1CCN(c2ncc3nc(-c4cn(C)c5ccccc45)c(=O)n(-c4ccccc4)c3n2)CC1 | / | / | / | ? | -11% | -92%
Cc1cccc(NCCC(=O)c2ccc([N+](=O)[O-])cc2)c1C | / | 5%[9.22 µM] | / | 0.18µM* | 6% | -49%
CS(=O)(=O)Nc1ccc(C(=O)NCC2CCCO2)cc1 (stereo not drawn) | -11% | 3% | -25 | 7% | 6% | 10%
CCCOCC1CC(CCc2nc(=S)[nH][nH]2)C(=O)O1 (stereo not drawn) | -24% | 11% | -8 | 2% | 1% | 24%[10 µM]
CC(C)OC(=O)c1c(N)sc2c1CCCC2 | / | / | / | / | / | 10%
CCC1=NN(S(=O)(=O)c2ccc(C)cc2)C(O)(C(F)(F)F)C1 (stereo not drawn) | / | -4% | / | -15% | -10% | -12%
N#C/C(=C/c1ccc(Br)o1)C(N)=O | -17% | 0% | -87* | -7% | 6% | 12%[10 µM]
COc1ccc2c(c1)-c1ccccc1S(=O)(=O)N2C(C)=O | -20% | 9% | -114* | ? | 0% | -18%[10 µM]
COc1ccc(C2CC(c3ccccc3)Nc3nc(NS(C)(=O)=O)nn32)cc1 (stereo not drawn) | / | 7%[9.22 µM] | / | / | 1% | 17%[10 µM]
CC1CCCN(C(=O)c2ccc3nc[nH]c3c2)C1 (stereo not drawn) | 2µM* | -4% | 38 | ? | -10% | -4%[10 µM]
COc1ccc(C2/C=C\CN(C(=O)OCC3c4ccccc4-c4ccccc43)CC(=O)N2Cc2cccc(F)c2)cc1 (stereo not drawn) | -9% | / | / | -6%[50.4 µM] | -4% | -20%[40.3 µM]
